Potency and outcome data for 8 compounds are collected here from PubChem BioAssay (NCATS).

Assay [1] addresses Atrial natriuretic peptide receptor 1 (Homo sapiens) (UniProt P16066). As to the kind of experiment: Natriuretic polypeptide receptor (hNpr1) antagonism - Pilot screen (AID 1347049; calls by dose curve;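 note: agonist-evoked cGMP luminescence read 20 min after hNppA addition; series mostly up to about 58 µM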). A digest of the protocol:
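cGMP-sensor HEK293/hNpr1 cells, 1500/well, plated overnight at 37C. 2% GloSensor reagent, 2 h RT. Compound (23 nL pin transfer) 30 min RT, baseline luminescence pre-read. 0.1 nM hNppA, 20 min RT, post-read.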

A short description of assay [2]: NS1 protein of Zika virus - qHTS assay to identify small molecule inhibitors in human HEK 293 cells (AID 1347053). Note: nearly all actives have a fitted effect of over 55% in size. Note: potency is the fitted concentration of half-maximal effect. Put shortly: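 Read-out is a two-antibody TR-FRET for ZIKV NS1, normalized between uninfected cells and infected cells. Compound added 1 h before MR766 infection at MOI 0.5; human HEK 293 cells incubated 24 h, 37 C.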
In assay [3] the target is T1, Tyrosine-protein phosphatase non-receptor type substrate 1 (Homo sapiens) + Leukocyte surface antigen CD47 (Homo sapiens) (UniProt P78324+Q08722). In words: CD47-SIRPalpha protein protein interaction - LANCE assay qHTS validation (AID 1347057; active = well fitted curve in the direction sought with a large enough effect in the signal ratio, with a control signal flat, not every such curve was filed as active; the % refers to the signal ratio; note: series mostly up to about 38 µM). Put shortly:
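Inhibition of soluble CD47/SIRPalpha ectodomain association by titrated compounds, measured as 665/615 nm time-resolved FRET ratio after sequential 30 min room-temperature incubations.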

Assay [4] concerns the target T1, Tyrosine-protein phosphatase non-receptor type substrate 1 (Homo sapiens) + Leukocyte surface antigen CD47 (Homo sapiens). In words: CD47-SIRPalpha protein protein interaction - HTRF assay qHTS validation (AID 1347058; active = well fitted curve in the direction sought with a large enough effect in the signal ratio, not every such curve was filed as active; the % refers to the signal ratio; note: series mostly up to about 38 µM). Put shortly:
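Soluble extracellular domains (6His-CD47, Avi-tag-biotinylated SIRPalpha) in PBS pH 7.4 with 0.05% IGEPAL CA-630. Compounds were preincubated 30 min at RT with CD47 and anti-His-Eu, then SIRPalpha and SAV-XL665 were added. TR-FRET 665/615 ratio.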

Assay [5] shares this target. In words: CD47-SIRPalpha protein protein interaction - Alpha assay qHTS validation (AID 1347059).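 Note: bead proximity luminescence from CD47 binding SIRPalpha after compound preincubation with SIRPalpha.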 Put shortly:
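SIRPalpha-biotin 25 nM + cpd, 30 min RT, dark; add CD47-His 12.5 nM, 30 min; add Ni-NTA/SAV beads 10 ug/mL, 30 min; AlphaScreen. Buffer PBS pH 7.4 + 0.05% IGEPAL CA-630. Non-biotinylated SIRPalpha as control inhibitor.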

For assay [6], the target named is Parathyroid hormone/parathyroid hormone-related peptide receptor (Homo sapiens) (UniProt Q03431). As to the kind of experiment: qHTS for PTHR1 Agonists: Optimization Screen against the NCGC LOPAC library (AID 1347079).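 Note: GloSensor cAMP luminescence in HEK-293 GP2 cells expressing human PTHR1 with IBMX.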 Put shortly: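 HEK-293 GP2 cells, PTHR1 + GloSensor cAMP; 3000 cells/well, o/n. Luciferin + IBMX 0.5mM each (stock), 1 hr 37C. Cpd titration, 1 hr 37C. Lum after 15 min RT. Ctrl M-PTH(1-15) top 10uM.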
Chain of Parathyroid hormone/parathyroid hormone-related peptide receptor (Homo sapiens) (Q03431 whole entry, looked up): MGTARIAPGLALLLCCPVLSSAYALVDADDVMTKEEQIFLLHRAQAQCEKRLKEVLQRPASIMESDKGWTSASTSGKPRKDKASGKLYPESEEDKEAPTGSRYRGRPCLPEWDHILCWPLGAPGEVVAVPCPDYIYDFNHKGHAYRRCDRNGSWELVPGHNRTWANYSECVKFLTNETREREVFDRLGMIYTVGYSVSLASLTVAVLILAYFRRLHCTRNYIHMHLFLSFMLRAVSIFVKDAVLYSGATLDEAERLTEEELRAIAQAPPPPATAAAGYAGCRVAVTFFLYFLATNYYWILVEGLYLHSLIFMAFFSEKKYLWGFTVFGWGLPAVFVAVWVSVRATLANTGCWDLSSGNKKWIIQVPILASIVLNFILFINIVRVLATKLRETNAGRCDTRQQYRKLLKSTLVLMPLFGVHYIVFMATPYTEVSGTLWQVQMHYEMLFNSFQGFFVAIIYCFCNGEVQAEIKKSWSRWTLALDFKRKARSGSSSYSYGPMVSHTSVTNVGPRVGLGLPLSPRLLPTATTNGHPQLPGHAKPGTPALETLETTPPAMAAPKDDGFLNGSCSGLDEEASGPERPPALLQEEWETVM

Assay [7] is described as follows: qHTS of pediatric cancer cell lines to identify multiple opportunities for drug repurposing: Primary screen for SJ-GBM2 cells (AID 1347091). Note: potency is the fitted concentration of half-maximal effect. Put shortly:
(§1)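 Viability measured as metabolically active cells via CellTiter-Glo luminescence following 48 hours of compound exposure, 11-point dilutions in confirmatory testing. 500-1,000 cells/well plated 5 hours before dosing; controls were DMSO and 2.3 µM bortezomib.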

Assay [8] can be described thus: qHTS of pediatric cancer cell lines to identify multiple opportunities for drug repurposing: Primary screen for SK-N-MC cells (AID 1347093). Note: potency is the fitted concentration of half-maximal effect. A digest of the protocol: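 Metabolically active cells were quantified by ATP-dependent luminescence (CellTiter-Glo, 15 min at room temperature) following 48 h treatment. Cells had been plated at 500-1,000 per well and settled for 5 h beforehand.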

Assay [9] in a line: qHTS of pediatric cancer cell lines to identify multiple opportunities for drug repurposing: Primary screen for BT-37 cells (AID 1347094). Note: potency is the fitted concentration of half-maximal effect. A digest of the protocol: (§2)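 Following a 5-hour attachment period, cells at 500-1,000/well received compounds and were cultured for 48 hours. CellTiter-Glo was added and luminescence read to estimate viable, metabolically active cells.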
Assay [10] in a line: qHTS of pediatric cancer cell lines to identify multiple opportunities for drug repurposing: Primary screen for NB-EBc1 cells (AID 1347095). Note: potency is the fitted concentration of half-maximal effect. Put shortly: as §2
Assay [11] in a line: qHTS of pediatric cancer cell lines to identify multiple opportunities for drug repurposing: Primary screen for U-2 OS cells (AID 1347096). Note: nearly all actives have a fitted effect of over 50% in size. Put shortly: (§3)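 Viability after 48 h compound treatment at 37C, 500-1,000 cells/well, read as ATP luminescence with CellTiter-Glo. Primary screens used 11-point (MIPE, 0.78 nM-46 µM) or 8-point (NPC, 0.59 nM-46 µM) final concentrations; follow-up screens used 11-point dilutions.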

Assay [12] in a line: qHTS of pediatric cancer cell lines to identify multiple opportunities for drug repurposing: Primary screen for Saos-2 cells (AID 1347097). Note: nearly all actives have a fitted effect of over 40% in size. Note: potency is the fitted concentration of half-maximal effect. A digest of the protocol: as §2
Assay [13] is described as follows: qHTS of pediatric cancer cell lines to identify multiple opportunities for drug repurposing: Primary screen for SK-N-SH cells (AID 1347098). Note: nearly all actives have a fitted effect of over 65% in size. Note: potency is the fitted concentration of half-maximal effect. A digest of the protocol:
(§4)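 Cells (500-1,000/well) rested 5 h, then received compounds for 48 h; metabolically active cells were measured by CellTiter-Glo luminescence. Final concentrations spanned up to 46 µM (MIPE, 11-point) or 0.59 nM-46 µM (NPC, 8-point) in primary screens, 11-point in follow-ups.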

Assay [14] is described as follows: qHTS of pediatric cancer cell lines to identify multiple opportunities for drug repurposing: Primary screen for NB1643 cells (AID 1347099). Note: nearly all actives have a fitted effect of over 50% in size. Note: potency is the fitted concentration of half-maximal effect. Put shortly: as §2
Assay [15] is described as follows: qHTS of pediatric cancer cell lines to identify multiple opportunities for drug repurposing: Primary screen for LAN-5 cells (AID 1347100). Note: potency is the fitted concentration of half-maximal effect. Put shortly:
as §3

Assay [16] is described as follows: qHTS of pediatric cancer cell lines to identify multiple opportunities for drug repurposing: Primary screen for BT-12 cells (AID 1347101). Note: nearly all actives have a fitted effect of over 25% in size. Note: potency is the fitted concentration of half-maximal effect. A digest of the protocol:
as §4

Assay [17] can be described thus: qHTS of pediatric cancer cell lines to identify multiple opportunities for drug repurposing: Primary screen for TC32 cells (AID 1347089). Note: nearly all actives have a fitted effect of over 60% in size. A digest of the protocol:
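Measured quantity: luminescence from CellTiter-Glo, reflecting metabolically active TC32 cells following 48 h of compound. Curves came straight from multi-point titrations, with 8 or 11 points in primary and 11 in confirmatory screening.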

Assay [18] can be described thus: qHTS of pediatric cancer cell lines to identify multiple opportunities for drug repurposing: Primary screen for A673 cells (AID 1347092). Note: nearly all actives have a fitted effect of over 45% in size. Note: potency is the fitted concentration of half-maximal effect. Put shortly: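 Cells are plated, rested 5 h, dosed by pintool, incubated 48 h, then lysed with CellTiter-Glo and read by luminescence. DMSO is the neutral control; bortezomib at 2.3 uM final is the positive control.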
A short description of assay [19]: qHTS of pediatric cancer cell lines to identify multiple opportunities for drug repurposing: Primary screen for DAOY cells (AID 1347090). Note: nearly all actives have a fitted effect of over 55% in size. Note: potency is the fitted concentration of half-maximal effect. Put shortly: as §1
For assay [20], the target named is Atrial natriuretic peptide receptor 2 (Homo sapiens) (UniProt P20594). As to the kind of experiment: Natriuretic polypeptide receptor (hNpr2) antagonism - Pilot subtype selectivity assay (AID 1347050; calls by dose curve; note: potency is the fitted concentration of half-maximal effect). A digest of the protocol:
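Luminescence from a genetically encoded cGMP luciferase biosensor in hNpr2-expressing HEK293 cells is read before and 20 min after adding 1 nM hNppC. Test compounds, in interplate 1:5 titrations, are added 30-50 min ahead of the agonist.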

Values joined by “and” are separate entries in the source; they are usually repeats but may differ in a detail not shown here. Identical values can stand only once. Records with an inconclusive call do not appear. More than one record can exist for a structure, and the calls need not agree. Active and inactive are the calls of the source. Unless noted, calls come from the whole dose curve; as a rule, active = well fitted curve in the direction sought with a large enough effect; inconclusive = small, poorly fitted or top-dose-only effect, or another doubt; inactive = no such curve, though single readings can be large; an effect the other way counts as inactive or inconclusive.

Chain of Atrial natriuretic peptide receptor 1 (Homo sapiens) (P16066 whole entry, looked up): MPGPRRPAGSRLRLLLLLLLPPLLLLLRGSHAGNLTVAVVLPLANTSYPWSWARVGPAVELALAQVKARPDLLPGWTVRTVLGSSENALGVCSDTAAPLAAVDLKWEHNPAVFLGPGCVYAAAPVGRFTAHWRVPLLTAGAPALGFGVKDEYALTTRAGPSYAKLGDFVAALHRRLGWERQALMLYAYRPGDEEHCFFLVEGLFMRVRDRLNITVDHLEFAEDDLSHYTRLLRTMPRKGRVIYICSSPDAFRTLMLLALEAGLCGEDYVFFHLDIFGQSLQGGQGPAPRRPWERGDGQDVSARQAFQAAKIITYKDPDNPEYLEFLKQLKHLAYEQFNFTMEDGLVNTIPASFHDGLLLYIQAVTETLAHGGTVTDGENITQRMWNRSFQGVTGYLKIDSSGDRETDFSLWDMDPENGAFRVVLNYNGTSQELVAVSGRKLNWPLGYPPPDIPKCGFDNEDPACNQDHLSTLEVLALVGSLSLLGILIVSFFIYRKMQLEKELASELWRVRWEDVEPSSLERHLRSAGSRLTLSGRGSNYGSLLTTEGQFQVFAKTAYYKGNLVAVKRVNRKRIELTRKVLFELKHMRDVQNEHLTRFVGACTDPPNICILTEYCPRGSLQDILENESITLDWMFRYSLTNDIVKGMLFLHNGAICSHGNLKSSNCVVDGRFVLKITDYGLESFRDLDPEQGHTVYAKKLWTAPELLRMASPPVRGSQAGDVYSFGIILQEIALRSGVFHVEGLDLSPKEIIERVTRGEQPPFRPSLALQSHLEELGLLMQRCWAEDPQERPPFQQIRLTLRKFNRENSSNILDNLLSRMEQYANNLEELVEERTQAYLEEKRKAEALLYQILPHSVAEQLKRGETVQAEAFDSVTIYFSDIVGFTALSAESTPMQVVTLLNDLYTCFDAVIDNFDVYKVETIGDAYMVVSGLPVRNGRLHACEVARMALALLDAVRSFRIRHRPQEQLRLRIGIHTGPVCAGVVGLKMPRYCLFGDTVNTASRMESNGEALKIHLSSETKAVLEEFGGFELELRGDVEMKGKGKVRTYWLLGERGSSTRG
T1 sequence (P78324 whole entry, looked up, the tested form may be a part): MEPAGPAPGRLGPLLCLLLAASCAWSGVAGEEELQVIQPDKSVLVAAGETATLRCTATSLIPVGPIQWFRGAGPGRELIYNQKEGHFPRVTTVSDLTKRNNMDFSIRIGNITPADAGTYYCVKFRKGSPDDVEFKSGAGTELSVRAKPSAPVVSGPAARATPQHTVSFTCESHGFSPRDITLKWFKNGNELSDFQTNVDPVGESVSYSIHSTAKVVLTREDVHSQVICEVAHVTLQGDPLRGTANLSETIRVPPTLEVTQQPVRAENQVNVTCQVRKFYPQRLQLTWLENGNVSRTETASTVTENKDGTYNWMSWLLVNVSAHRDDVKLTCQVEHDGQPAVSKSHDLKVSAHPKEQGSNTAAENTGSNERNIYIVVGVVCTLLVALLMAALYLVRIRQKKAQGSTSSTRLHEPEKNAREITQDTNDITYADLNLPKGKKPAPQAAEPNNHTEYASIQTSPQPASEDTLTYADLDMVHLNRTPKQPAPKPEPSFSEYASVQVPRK
T1 sequence (Q08722 whole entry, looked up, the tested form may be a part): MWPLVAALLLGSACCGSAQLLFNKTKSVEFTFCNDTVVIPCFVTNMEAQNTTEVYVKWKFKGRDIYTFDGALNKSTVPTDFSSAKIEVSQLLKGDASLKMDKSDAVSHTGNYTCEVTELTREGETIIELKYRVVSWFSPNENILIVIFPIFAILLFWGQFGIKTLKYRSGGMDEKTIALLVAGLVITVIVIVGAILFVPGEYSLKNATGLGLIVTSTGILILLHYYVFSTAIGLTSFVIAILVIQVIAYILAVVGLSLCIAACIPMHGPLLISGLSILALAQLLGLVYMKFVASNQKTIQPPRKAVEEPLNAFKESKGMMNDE
Chain of Atrial natriuretic peptide receptor 2 (Homo sapiens) (P20594 whole entry, looked up): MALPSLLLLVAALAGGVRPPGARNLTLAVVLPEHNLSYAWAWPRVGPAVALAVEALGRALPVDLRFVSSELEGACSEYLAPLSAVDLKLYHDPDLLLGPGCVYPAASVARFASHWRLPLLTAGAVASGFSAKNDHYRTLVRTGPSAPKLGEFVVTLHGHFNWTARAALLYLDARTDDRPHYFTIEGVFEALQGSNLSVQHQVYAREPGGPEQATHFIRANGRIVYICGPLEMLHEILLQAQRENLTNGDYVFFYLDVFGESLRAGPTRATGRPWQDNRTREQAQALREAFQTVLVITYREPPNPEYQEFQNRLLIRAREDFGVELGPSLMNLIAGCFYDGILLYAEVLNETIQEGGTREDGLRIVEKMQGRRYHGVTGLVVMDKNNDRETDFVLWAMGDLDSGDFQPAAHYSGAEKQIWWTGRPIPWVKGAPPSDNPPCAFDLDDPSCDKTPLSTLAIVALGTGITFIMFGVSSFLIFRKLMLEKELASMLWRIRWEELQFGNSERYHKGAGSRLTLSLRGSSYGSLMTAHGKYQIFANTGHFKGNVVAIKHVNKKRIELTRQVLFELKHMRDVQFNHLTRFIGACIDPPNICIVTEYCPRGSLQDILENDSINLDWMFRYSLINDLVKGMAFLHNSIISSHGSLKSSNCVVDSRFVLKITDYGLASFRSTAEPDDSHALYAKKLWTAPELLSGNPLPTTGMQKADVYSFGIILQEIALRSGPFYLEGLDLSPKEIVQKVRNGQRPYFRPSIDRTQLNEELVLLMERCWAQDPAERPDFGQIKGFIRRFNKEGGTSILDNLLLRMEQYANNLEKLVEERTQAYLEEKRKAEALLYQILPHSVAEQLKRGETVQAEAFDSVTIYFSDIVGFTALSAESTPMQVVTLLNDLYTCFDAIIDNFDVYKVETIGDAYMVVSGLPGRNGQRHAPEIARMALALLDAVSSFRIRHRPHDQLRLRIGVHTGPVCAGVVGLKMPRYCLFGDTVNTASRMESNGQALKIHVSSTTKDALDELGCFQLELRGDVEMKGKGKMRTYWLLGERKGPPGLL

Consider `CN1CCC(=C2c3ccccc3CC(=O)c3sccc32)CC1`, for which the Potency entry in [1], in assay [2], in [5], in assay [6], in assay [7] and in [9] was “inactive” in each case. In addition, the Potency result in [10], in assay [11], in [12], in [14], in assay [15] and in [16] was “inactive” each time. Further, the result in assay [3] and in assay [4] was inactive. The Potency was 6.62 µM (active) in assay [8] and 24.1 µM (active) in assay [13].
Turning to `O=C1Cc2cc(CCN3CCN(c4nsc5ccccc45)CC3)c(Cl)cc2N1`, the Potency result in assay [1], in assay [2], in assay [5], in assay [6], in assay [17] and in assay [7] was “inactive” throughout. Further, the Potency entry in [8], in assay [10], in [11], in assay [13], in assay [14] and in [15] was “inactive” each time. In [16], the Potency entry was “inactive”. Further, the result in [3] and in assay [4] was inactive.
As for `CN(C)C(=O)C(CCN1CCC(O)(c2ccc(Cl)cc2)CC1)(c1ccccc1)c1ccccc1`, the Potency entry in assay [1], in assay [2], in [5], in assay [6], in assay [10] and in [11] was “inactive” each time. Moreover, the Potency result in assay [12] was “inactive”. Also, the outcome in assay [3] and in [4] was inactive. The Potency in assay [18] was 18.7 µM (active); in [8] it was 18.7 µM (active); in assay [9] it was 24.3 µM (active); in [13], 24.1 µM (active) and 15.4 µM (active); in [14], 26.6 µM (active); in assay [15] it was 18.7 µM (active). The Potency in assay [16] is 19.3 µM (active) and 21.9 µM (active).
With `CC1(CN2CCC(n3c(=O)[nH]c4ccccc43)CC2)OCc2ccccc2-n2cccc21` (configuration not stated), the Potency result in assay [2], in assay [17], in assay [19], in [7], in assay [9] and in [11] was “inactive” in each case. Also, the Potency entry in [12], in assay [14], in assay [15] and in [16] was “inactive” in each case. The Potency in [8] was 33.2 µM (active); in assay [13], 24.4 µM (active).
As for `Fc1ccc([C@@H]2CCNC[C@H]2COc2ccc3c(c2)OCO3)cc1`, the Potency result in [1], in assay [2], in assay [6], in [17], in assay [19] and in assay [8] was “inactive” each time. Moreover, the Potency result in assay [9], in assay [10], in assay [11], in assay [12], in assay [13] and in assay [14] was “inactive” each time. Besides, the Potency result in assay [15] and in assay [16] was “inactive” in each case. Moreover, the result in assay [3] was inactive.
Consider `CC1(C)O[C@H]2CC(=O)OC[C@]23[C@H]2CC[C@@]4(C)[C@H](c5ccoc5)OC(=O)[C@H]5O[C@]54[C@]2(C)C(=O)C[C@@H]13`, for which the Potency entry in [2], in assay [19], in [7], in assay [18], in assay [8] and in assay [9] was “inactive” in each case. Besides, the Potency result in assay [10], in [11], in assay [12], in [13], in assay [14] and in [15] was “inactive” each time. Also, the Potency result in [16] is “inactive”.
For the compound `CN(C)CCC=C1c2ccccc2C=Cc2ccccc21`, the results for the Potency in assay [20], in [12] and in assay [13] were 16.5 µM (active), 29.6 µM (active) and 27.3 µM (active), respectively. Further, the Potency entry in assay [2], in assay [5], in assay [6], in [17], in assay [19] and in assay [9] was “inactive” each time. Besides, the Potency result in [10], in assay [11], in assay [14] and in assay [15] was “inactive” each time. Also, the outcome in assay [3] and in assay [4] was inactive.
For `COC(=O)Nc1nc2ccc(C(=O)c3cccs3)cc2[nH]1`, the Potency result in assay [1], in [5], in [6] and in [13] was “inactive” throughout. In addition, the Potency was 235 nM (active) and inactive in assay [2]; 11.8 nM (active) and 106 nM (active) in [19]; 1 nM (active) and 119 nM (active) in assay [7]; 0.0059 µM (active) in [18]; 4.7 nM (active) and 94.4 nM (active) in assay [8]; 15.3 nM (active) and 276 nM (active) in assay [9]. Further, the Potency in assay [10] is 1 nM (active) and 84.1 nM (active); in assay [12], 4.7 nM (active) and 94.4 nM (active); in [15], 3.3 nM (active) and 119 nM (active); in [16], 19.3 nM (active) and 347 nM (active). Also, the result in [3] was inactive.
